Data: PubChem BioAssay (NCI)
About 79,000 compounds went through this panel and 15% of them were active in at least one assay; those are over-represented in the sample as a whole. Rule as the data show it: active = growth inhibition above about 70%; inactive = the rest.

How the values were obtained:
[1] = NCI Yeast Anticancer Drug Screen. Data for the rad50 strain (AID 155);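 also: 0% = growth of vehicle-only cultures of the same strain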; details: S. cerevisiae rad50 strain growth inhibition; at 50.0 µM; hits give high values
Outline: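 Vehicle-treated cultures provide the reference for the growth inhibition reported for compound-exposed, repair-deficient yeast.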

[2] = NCI Yeast Anticancer Drug Screen. Data for the mec2-1 strain (AID 157); details: S. cerevisiae mec2-1 strain, at 50.0 µM, hits give high values
Outline: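 Mutant yeast (mec2-1) grown with compound; growth inhibition relative to vehicle control reported.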

[3] = NCI Yeast Anticancer Drug Screen. Data for the sgs1 mgt1 strain (AID 161);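 also: 0% = growth of cultures given vehicle only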; details: S. cerevisiae sgs1 mgt1 strain, at 50.0 µM, hits give high values
Outline: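 Percent growth inhibition was derived by comparing compound-exposed mutant yeast with vehicle-exposed cultures. The strain carries alterations in DNA damage repair.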

[4] = NCI Yeast Anticancer Drug Screen. Data for the cln2 rad14 strain (AID 165);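 also: 0% = growth equal to vehicle treated cultures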; details: S. cerevisiae cln2 rad14 strain, at 50.0 µM, hits give high values
Outline: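 Readout is yeast growth inhibition versus vehicle-treated controls, using a strain with cln2 and rad14 alterations exposed to compound.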

[5] = NCI Yeast Anticancer Drug Screen. Data for the bub3 strain (AID 167); details: S. cerevisiae bub3 mutant strain, at 50.0 µM, hits give high values
Outline: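 Mutant yeast screening strain plus compound; vehicle-treated cultures serve as the 0% inhibition reference.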

[6] = NCI Yeast Anticancer Drug Screen. Data for the mlh1 rad18 strain (AID 175); details: S. cerevisiae mlh1 rad18 strain growth inhibition; at 50.0 µM; hits give high values
Outline: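 Genetically defined yeast (DNA repair-deficient) exposed to compounds; growth inhibition determined relative to vehicle.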

Measured: growth inhibition

O=S(=O)(O)n1ccnc1 (tested in a mixture with another compound)
inactive: [1] 20.9% | [2] 12.3% | [3] 1.3% | [4] -27.9% | [5] 14.7% | [6] 18.4%

CN(C)S(=O)(=O)c1nc2nc[nH]c(=O)c2[nH]1
inactive: [1] -3.2% | [2] -20.4% | [3] -3.8% | [4] -15.9% | [5] -8.55% | [6] -22.9%

CN(/N=C\c1ccc2ccccc2c1)C1=NCCN1
inactive: [1] 5.65% | [2] 0.25% | [3] -14.8% | [4] -63% | [5] 4.1% | [6] -12.1%

NC(=O)[N+](=CC(=S)Nc1ccccc1Cl)C(N)=O
inactive: [1] -43.3% | [2] -43.5% | [3] -36.7% | [4] -15.8% | [5] -33.4% | [6] 34.6%

CC(C)(NC(=O)c1ccccc1)NC(=O)c1ccccc1
inactive: [1] 5.35% | [2] -10.1% | [3] -5.8% | [4] -38.2% | [5] 5.55% | [6] -6.35%

CCOc1ccc(NCC(=O)N2CC(=O)Nc3ccccc32)cc1
inactive: [1] -19.6% | [2] -21.9% | [3] -40.4% | [4] -5.15% | [5] -42.2% | [6] -35.2%

Cc1ccc(C(=O)c2ccccc2C(=O)O)cc1C(=O)O
inactive: [1] 8.9% | [2] 11.1% | [3] 1.15% | [4] 2.7% | [5] 10.2% | [6] -7.05%

COC(=O)c1cnccn1
inactive: [1] -3.3% | [2] -1.35% | [3] -3.85% | [4] -27.4% | [5] 0.75% | [6] -6.3%

Cc1ccnc(Nc2nnc(Nc3cc(C)ccn3)c3ccccc23)c1
inactive: [1] -20.8% | [2] -12.6% | [3] -5.85% | [4] -22% | [5] -3.8% | [6] -4.45%

CCS(=O)(=O)c1ccc(NC(=O)OCc2ccccc2)cc1
inactive: [1] 12.1% | [2] 23.4% | [3] 22.4% | [4] -4.4% | [5] 25.5% | [6] -2.4%

C=CCC1C(=O)NN=C1C (configuration not stated)
inactive: [1] 5.05% | [2] -12.1% | [3] -10.7% | [4] -22.5% | [5] -5.5% | [6] 2.45%

CN1CCN=C(C(=O)O)C=C1c1ccccc1O
inactive: [1] 28.9% | [2] 26.7% | [3] 26.7% | [4] -28.2% | [5] -2.4% | [6] 11.9%

CC(NC(=O)C(=O)c1ccccc1)c1ccccc1 (configuration not stated)
inactive: [1] 10.4% | [2] -2.95% | [3] -13.6% | [4] 20.1% | [5] 27.4% | [6] -12.2%

c1ccc2c(c1)NC(N1CCCCC1)=Nc1ncncc1-2
inactive: [1] 14.8% | [2] -8.15% | [3] 7.75% | [4] -15.1% | [5] -1.7% | [6] 2%

COc1cc(N)ccc1C(=O)NC(CCC(=O)O)C(=O)O (configuration not stated)
inactive: [1] -14.5% | [2] -11.2% | [3] 24.9% | [4] -33.7% | [5] 17.9% | [6] -19.7%

CCC1([N+](=O)[O-])CC2C=CC1C2 (configuration not stated)
inactive: [1] 2.2% | [2] -14.3% | [3] -26% | [4] -4.15% | [5] -21.7% | [6] -13.2%

CN1C(=O)C23CCCN2C(=O)C1(C)SC(=N)S3 (configuration not stated)
inactive: [1] 2.35% | [2] 7.6% | [3] -2.55% | [4] -45.4% | [5] 2% | [6] 4.95%

N=c1ncn(C/C=C/c2ccccc2)c2nc[nH]c12
inactive: [1] -12.7% | [2] -28.4% | [3] -8.55% | [4] -11.4% | [5] -63.3% | [6] 5%

COc1ccccc1C1C(C(=O)Nc2ccccc2)=C(C)NC(C)=C1C(=O)Nc1ccccc1
inactive: [1] -3.2% | [2] -21.9% | [3] -36.2% | [4] 15.1% | [5] -3.85% | [6] -11.2%

S=C1NC=CC(S)N1 (configuration not stated)
inactive: [1] -3.3% | [2] 5.95% | [3] 6.6% | [4] 10.3% | [5] 11.2% | [6] -1.35%

CCCCNC(C)=O
inactive: [1] 4.5% | [2] -9.15% | [3] -18.5% | [4] -21.6% | [5] -0.95% | [6] -1.7%

CC(=O)OCC1OC(n2cnc(C(N)=S)c2N)C(OC(C)=O)C1OC(C)=O (configuration not stated)
inactive: [1] 2.3% | [2] 15.8% | [3] 11.4% | [4] -10.4% | [5] -2.35% | [6] 21.2%

NNC(=O)C1CCC(=O)N1S(=O)(=O)c1ccccc1 (configuration not stated)
inactive: [1] -14% | [2] -12.1% | [3] -22% | [4] 8.95% | [5] -2.25% | [6] -25.6%

CCOC(=O)c1ccc(NC(=O)Oc2ccc(SC)cc2)cc1
inactive: [1] 8.2% | [2] -5.25% | [3] 0.4% | [4] 8.95% | [5] 23.4% | [6] 6.9%

CC1(C)CC23C(=O)N(c4ccccc4)C(=Nc4ccccc4)NC2=CC(C#N)=C(C#N)C3O1 (configuration not stated)
inactive: [1] 2.6% | [2] -3.9% | [3] 5.3% | [4] 23.9% | [5] 0.85% | [6] -15.8%

CC(C)(C)NC(=S)NC1CC2CC1C1Cc3ccccc3C21 (configuration not stated)
inactive: [1] 20.6% | [2] -1.45% | [3] 22.9% | [4] -37.5% | [5] 5.8% | [6] 1.9%

Cc1nc(Nc2ccccc2)c(C#N)c(=O)[nH]1
inactive: [1] -19.6% | [2] -16.4% | [3] -15.6% | [4] -10.1% | [5] -2.95% | [6] -7.05%

O=C1c2ccccc2-c2ccc(-n3c(=O)c4ccccc4c4ccccc4c3=O)cc21
inactive: [1] 28.6% | [2] -1.7% | [3] 29.8% | [4] 16.1% | [5] 8.35% | [6] 25.4%

C(=C\c1cc(-c2cc(/C=C/c3ccccc3)[nH]n2)n[nH]1)/c1ccccc1
inactive: [1] 6.15% | [2] 9.1% | [3] -14.3% | [4] 13.2% | [5] -8% | [6] 44.4%

O=C1N2CCCSC2=NC1(c1ccccc1)c1ccccc1
inactive: [1] -7.15% | [2] 0.7% | [3] 1.75% | [4] 11.2% | [5] 13.2% | [6] -0.05%

N#CC(C(=O)O)C(c1c(Cl)cccc1Cl)C(C#N)C(=O)O (configuration not stated)
inactive: [1] 23.2% | [2] -6.7% | [3] -0.7% | [4] -1.3% | [5] 5.25% | [6] 15.6%

CCCCOC(=O)C1=NNC(=O)C1
inactive: [1] -17.6% | [2] -17.9% | [3] -11.9% | [4] -10.1% | [5] -12.3% | [6] -11.9%

c1cnc2c3ccncc3c3nc(-c4ccncc4)[nH]c3c2c1
inactive: [1] -10.2% | [2] -12.8% | [3] -11.3% | [4] -34.8% | [5] -17.3% | [6] -17.2%

O=C(O)c1cc(-c2ccccc2Cl)nc2ccccc12
inactive: [1] 10.7% | [2] -6.55% | [3] -8.3% | [4] -10.7% | [5] 19.8% | [6] 0.45%

c1ccc(-c2nnc(SCc3nc4ccccc4[nH]3)o2)cc1
inactive: [1] 5.65% | [2] 9.75% | [3] 29.8% | [4] 36.3% | [5] 20.4% | [6] 52%

N#C/C=C\c1ccc(C#N)cc1
inactive: [1] 28.1% | [2] -1.5% | [3] 20.3% | [4] 6.85% | [5] 25.1% | [6] 19.9%

CSc1nc(N)c(NS(=O)(=O)c2ccc([N+](=O)[O-])cc2)c(=O)[nH]1
inactive: [1] 4.35% | [2] -8.05% | [3] 5.65% | [4] -3.95% | [5] 10.1% | [6] 14.1%

CC(C)c1ccc(/C=N\NC(=O)NNC(=O)c2ccccc2)cc1
inactive: [1] -3.05% | [2] -4.25% | [3] 11.6% | [4] -95.8% | [5] -2.85% | [6] -8.25%

CCN(CC)CCOC(=O)c1ccc(N=Nc2cc(C(=O)O)ccc2O)cc1
inactive: [1] 14.8% | [2] -6.3% | [3] 4.1% | [4] -6.55% | [5] -0.8% | [6] -12.5%

OC1COCOC1C(O)C1OCOCC1O (configuration not stated)
inactive: [1] 3% | [2] 9.8% | [3] 7.85% | [4] 4.3% | [5] -6.15% | [6] 1.75%

O=S(O)CCCSSSCCCS(=O)O
inactive: [1] 26.1% | [2] 20.9% | [3] 45.5% | [4] 37% | [5] 20% | [6] 38.6%

Cc1ccc(C(C)C)cc1NC=O
inactive: [1] -6.55% | [2] -13.3% | [3] -20.1% | [4] 0.05% | [5] -2.6% | [6] 5.4%
